Pf Dd2 inh: Plasmodium falciparum Dd2 growth inhibition. AID 1347417. 120,000 tested, 4.3% active. P. falciparum Dd2 growth, SYBR Green, 72 h. Potency, µM (doses to about 28.9 µM), without a hit: top-dose activity, negative = inhibition, hits mostly inhibitors; active = well fitted inhibition curve with a large enough effect;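 also: plate controls were DMSO vehicle for no effect and reference drug for full effect; nearly all actives have a fitted effect of over 65% in size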
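Readout: SYBR Green fluorescence, 485 nm excitation, 535 nm emission, after ~16 h lysis at 37C. Before that, Dd2-infected red cells (2.5% hematocrit) grew 72 h with compound, 29 uM top final concentration.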
* = called active by the depositor; i = inactive; [ ] = remark or other dose. The sample as a whole holds a higher share of hits than the screen did. Potency is read from the fitted curve at half-maximal effect.

SMILES	Pf Dd2 inh
CC(=O)Nc1ccccc1-c1c(C)nn2c1N(Cc1ccccc1)CCC2	i
CCn1cc(S(=O)(=O)N2CCC3(CC2)C(C(=O)O)CC(=O)N3C)c(C)n1 (stereo unspecified)	-5.0%
Cc1ccc(NC(=O)C2CCN(c3cn[nH]c(=O)c3)C2)cc1 (stereo unspecified)	2.2%
COc1ccc(S(=O)(=O)NC[C@H]2C[C@@H]3CCN2C[C@@H]3CN(C)Cc2ccccc2)cc1	2µM*
CC1=C(C(=O)Nc2ccc(C)cc2C)C(c2ccc(C(=O)O)cc2)n2nc(SCc3ccccc3)nc2N1 (stereo unspecified)	-5.0%
CCCCN1C(=O)[C@@H]2C[C@@H](O)CN2C2(CN(C3CCC(F)(F)CC3)C2)C1=O	-20.2%[44.1 µM]
CNc1nc(C(=O)N2CCC(c3nccn3Cc3ccncc3)CC2)cs1	1.4%
COC(=O)c1ccccc1NC(=O)Cn1cccc1-c1nc(-c2ccc(OC)c(F)c2)no1	16.1%
O=C1CCN(S(=O)(=O)c2ccccc2)CCCN(C(=O)CC2CCCCC2)CCN1	-24.5%
CCOc1ccc2c(n1)CCN(C(=O)c1ccc(OC)c(OC)c1)C2	-25.3%
Cn1c(Cn2cccn2)nnc1C1CC(NC(=O)c2ccsc2)C1 (stereo unspecified)	-6.5%
CN1CCC(CNc2nccc(C3(c4ccccc4Cl)CCNCC3)n2)C1 (stereo unspecified)	-7.3%
CC1CCN(C(=O)[C@@H](C)C2CC[C@@]3(C)CC[C@H](NC(=O)COc4ccccc4)[C@@H](C)[C@@H]3[C@H]2O)CC1 (stereo partly specified)	i
CCCc1ccc(S(=O)(=O)N(CCC)CC2CCOC2)cc1 (stereo unspecified)	21.8%[5.79 µM]
CCCCC(=O)N1CC(=O)Nc2ccc(F)cc2C1c1ccc(F)cc1 (stereo unspecified)	7.94µM*
O=C(C1CCCC1)N1CCCC(n2cc(-c3nc(-c4ccccc4)no3)nn2)C1 (stereo unspecified)	-92.7%
O=C(Nc1ccc2c(c1)OCCO2)N1CCCC(Cc2noc(-c3ccncc3)n2)C1 (stereo unspecified)	i
Cn1nnnc1SCCCNCc1cccc(OCc2ccc(F)cc2)c1	5.62µM*
CC1=C(C(=O)Nc2ccc(C)cc2C)C(c2ccc(C(C)C)cc2)n2nc(C(F)(F)F)nc2N1 (stereo unspecified)	12.6µM*
c1cc2c(cc1CN1CCOCC1)CNCCO2	7.94µM*
CNC(=O)c1cc(-c2cnn(C)c2C)cc2c1OCCN2Cc1cccnc1	i
CN1CCOC[C@H]1c1ncc(-c2cccc(F)c2)[nH]1	0.1%[44.1 µM]
CC(C)c1noc([C@H]2C[C@@H]3C(=O)NCCCCCCN(C(=O)Cc4ccccc4)[C@@H]3C2)n1	i
Cc1cc(C)c(NC(=O)Cn2cccc2-c2nc(-c3ccc(F)cc3)no2)c(C)c1	95.2%
O=C(NCc1ccncc1)c1cn(C2CN(C(=O)Nc3ccccc3)C2)nn1	18.3%
SMILES	Pf Dd2 inh
COc1cc2c(cc1OCc1ccccc1)NC(=O)C21CCN(Cc2ccccc2)CC1	-3.8%[44.1 µM]
c1ccc(OCc2cc(CC3(NCc4cccnc4)COC3)no2)cc1	-25.2%[44.1 µM]
O=C(NCc1cccnc1)C1CCc2nnc(-c3ccc(Cl)nc3)n21 (stereo unspecified)	12.3%
O=C1NCCCCCCN(C(=O)c2ccncc2)[C@H]2CCC[C@@H]12	7.9%
COc1ccc(-c2noc([C@@H]3C[C@@H](O)CN3C(C)C)n2)cc1	-9.9%[44.1 µM]
CN(C)C1CNC1	-10.2%[115 µM]
COCCNC(=O)[C@H]1C[C@H](Oc2ccccc2)CN1C(=O)COC	24.8%
COc1ccc(NC(=O)Cn2cccc2-c2nc(-c3ccc4c(c3)OCO4)no2)cc1OC	-23.7%
OC[C@@H](O)CNc1nccc(C2(c3ccccc3Cl)CCNCC2)n1	25.4%
COc1ccc(-c2noc(-c3cccn3CC(=O)Nc3ccc(N(C)C)cc3)n2)cc1F	0.1%
CCC(=O)N1CCC(Cc2nc(-c3ccccc3)n[nH]2)CC1	-26.6%
Cn1nc(C2CCCN(C(=O)C3CCOCC3)C2)n(Cc2ccccc2)c1=O (stereo unspecified)	7.9%
CCc1c(CN2CCN(c3cccc(C)c3)C(C)C2)csc1C (stereo unspecified)	0.2%
O=C1Nc2ccccc2CC12CCN2Cc1ccc(C(F)(F)F)cc1 (stereo unspecified)	i
CCCCC1CCC(C(=O)N2CC(=O)Nc3ccc(Br)cc3C2c2ccc(F)cc2)CC1 (stereo unspecified)	10µM*
COc1ccc(-c2ccc3c(c2)C(=O)N2CCN(C(=O)CC(C)(C)C)C[C@@H]2C(=O)N3)cc1	i
CCn1c(CC2CCNCC2)nn(Cc2cc(C3CCCCC3)no2)c1=O	-11.2%
CC(C)CN1C(=O)N(CC(=O)N(C)Cc2ccon2)C(=O)C12CCNCC2	0.8%
Cc1cc(C)cc(NC(=O)CCCn2nc(C)c3c(C)n(-c4ccccc4)nc3c2=O)c1	24.6%
COc1cccc(-c2cn3c(n2)sc2cc(C(=O)NC4CCCCC4)ccc23)c1	-11.9%
CCCNC(=O)N1CCOc2ccc(CN3CCc4ccccc4C3)cc2C1	-15.3%
COc1ccc(CC(=O)N[C@@H]2c3ccccc3C3(CCNCC3)[C@H]2OC)cc1	6.9%
COc1ccc(C(=O)N2CCN(C(=O)COc3ccc(Br)cc3)CC2)cc1OC	36.2%
Cn1ccnc1C(=O)NCC(=O)N1CCCCCNC(=O)CC1c1ccccc1 (stereo unspecified)	-20.0%
CC(C)S(=O)(=O)N1CCC2(CC1)NCCc1c2[nH]c2ccccc12	-24.1%
SMILES	Pf Dd2 inh
CCc1ccc(NC(=O)Cn2cccc2-c2nc(-c3ccc(OC)c(F)c3)no2)cc1	2µM*
COC1CN(c2ccc(C)cc2)C12CCN(C(=O)C(C)C)CC2 (stereo unspecified)	i
COc1ccc(-c2cn3cccnc3n2)cc1NC(=O)Nc1cc(C)ccc1C	11.2µM*
Cn1c(C(=O)N2CCC(C(=O)NCCc3ccc(S(N)(=O)=O)cc3)CC2)cc2sccc21	0.8%
Cc1nn2c(c1-c1ccccc1-c1ccccc1)N(Cc1ccc(OCC(=O)O)cc1)CCC2	i
Cc1cc(C)c([S+](=O)([O-])c2nnn3c2nc(NCc2ccncc2)c2ccccc23)c(C)c1	2.24µM*
COc1ccc2c(c1)C1(CCN(C(=O)CCc3ccccc3)C1)C(=O)N2C (stereo unspecified)	-2.4%
CC(C)NC(=O)NC[C@H]1C[C@@H]2CCN1C[C@@H]2CN(C)Cc1ccccc1	-23.8%[44.1 µM]
O=C(Nc1cc(F)cc(F)c1)N1CCC(CCNC(=O)C2(c3ccccc3)CC2)CC1	-20.9%
COCCOCC(=O)N1CCOc2ccc(CN3CCc4ccccc4C3)cc2C1	11.2µM*
CN1Cc2cccn2CC1CNC(=O)c1ccccc1 (stereo unspecified)	11.2µM*
CN(C)S(=O)(=O)c1ccc(C(=O)N2CC(=O)Nc3ccc(Br)cc3C2c2ccc(F)cc2)cc1 (stereo unspecified)	0.2%
CCC1(N2CCN(C(=O)COc3cccc(Cl)c3)CC2)CCN(C(=O)NC)C1 (stereo unspecified)	10µM*
Cc1cccc(-c2nc3cnccn3c2NCCC(=O)N2CCCCC2)c1	i
CN1CC2(CCCN(C(=O)c3cn4cc(Cl)ccc4n3)C2)OC1=O (stereo unspecified)	7.8%
COc1ccc(-c2cn3c(n2)sc2cc(C(=O)Nc4cc(OC)cc(OC)c4)ccc23)cc1	i
CC(C)c1ccc(NC2=N[C@H]3[C@@H](O)[C@H](O)C[C@H](C(=O)NCCN4CCOCC4)[C@H]3S2)cc1	-15.0%
O=C(N1CCCCC1)N1CCCC(c2nnc3n2CCNC3)C1 (stereo unspecified)	-2.6%
Cc1ccc(-n2nc(C(=O)N3CCN(c4cc(Cl)ccc4C)CC3)c(=O)n(C)c2=O)cc1	10µM*
Cc1noc(C)c1-c1cc2c(cc(C)n2C)c(-c2ccccc2)n1	i
